The values below come from PubChem BioAssay (EPA / NIEHS).

As usually defined, the AC50 is the concentration at which the activity in the assay is half-maximal.

The nature of assay [1]: TOX21_p53_BLA_p5_viability: Viability Assessment in the Tox21 HCT-116 p53 Agonism Beta-lactamase Assay, Phase 5 (AID 2283600). The procedure, abridged:
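ATP luminescence (CellTiter-Glo, 30 min, RT) served as the viability read-out, with loss of signal indicating cytotoxicity. Compounds in DMSO were pinned at a 217-fold dilution onto 4000 cells/well and incubated 16 h, 37C.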

The target in assay [2] is Cellular tumor antigen p53 (Homo sapiens) (UniProt P04637). Put plainly: TOX21_p53_BLA_p4_ratio: Tox21 HCT-116 p53 Agonism Beta-lactamase Assay, Ratio, Phase 4 (AID 2283601). The procedure, abridged:
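Signal is the blue/green (460nm/530nm) ratio of cleaved versus uncleaved CCF4-AM substrate, read after 2 h substrate loading. Cells were HCT116 carrying the p53-responsive beta-lactamase reporter, dosed 16 h at 37C, 5% CO2; CellTiter-Glo measured in parallel.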

Assay [3] is described as follows: Tanguay_ZF_120hpf_MORT_legacy: (Legacy) Oregon State University Tanguay Lab 120 Hour Post-fertilization zebrafish Assay for Mortality (AID 2283633).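 On AC50: fitted as increase in binary mortality versus DMSO negative control.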 The procedure, abridged: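 Brightfield scoring of embryo death (binary) at 24 and 120 hpf; static exposure 6–120 hpf, 28C, sealed and foil-covered. Pronase-dechorionated 5D wild-type larvae, single embryo per well. DMSO 0.64% v/v; trimethyltin chloride 5uM positive control.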

A short description of assay [4]: Tanguay_ZF_120hpf_YSE_legacy: (Legacy) Oregon State University Tanguay Lab 120 Hour Post-fertilization zebrafish Assay for Yolk Sac Edema (AID 2283634).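 On AC50: actives raise the incidence of yolk sac edema above the DMSO baseline.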 A digest of the protocol: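 Binary brightfield scoring of yolk sac edema at 120 hpf; DMSO baseline, gain-of-signal fitting. Dechorionated 5D larvae, one per well, static exposure 6–120 hpf, 28C, 0.64% DMSO. Dead embryos not scored.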

Assay [5] can be described thus: Tanguay_ZF_120hpf_AXIS_legacy: (Legacy) Oregon State University Tanguay Lab 120 Hour Post-fertilization zebrafish Assay for Body Axis Malformation (AID 2283635).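 On AC50: potency for an increased fraction of larvae scored with body axis malformation.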 A digest of the protocol: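 Embryos: 5D wild-type, pronase-dechorionated 4 hpf; static exposure 6–120 hpf, 28C, sealed, dark, 1 embryo/well, 0.64% DMSO. 120 hpf axis malformation scored present/absent; dead embryos excluded. Analysed as gain of signal vs DMSO.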

Assay [6] is described as follows: Tanguay_ZF_120hpf_EYE_legacy: (Legacy) Oregon State University Tanguay Lab 120 Hour Post-fertilization zebrafish Assay for Eye Malformation (AID 2283636).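 Further: binary presence or absence of eye malformation scored by brightfield in 120 hpf larvae.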 The procedure, abridged: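 Binary brightfield scoring of eye defects at 120 hpf after static exposure from 6 hpf of single pronase-dechorionated wild-type embryos (28C, 0.64% DMSO). Non-mortality endpoints omitted where embryos died; fit vs DMSO.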

Assay [7] in a line: Tanguay_ZF_120hpf_SNOU_legacy: (Legacy) Oregon State University Tanguay Lab 120 Hour Post-fertilization zebrafish Assay for Snout Malformation (AID 2283637). The procedure, abridged:
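Binary snout-malformation call at 120 hpf in wild-type 5D embryos, chorion removed by pronase, under static exposure from 6 hpf at 28C (0.64% DMSO). Embryos dying by 24 or 120 hpf excluded.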

Assay [8] is described as follows: Tanguay_ZF_120hpf_JAW_legacy: (Legacy) Oregon State University Tanguay Lab 120 Hour Post-fertilization zebrafish Assay for Jaw Malformation (AID 2283638). The procedure, abridged: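 Binary jaw-malformation calls at 120 hpf by brightfield imaging; DMSO (0.64% v/v) = baseline. Embryos: 5D wild-type, pronase-dechorionated, one per well from 6 hpf, static exposure, 28C, sealed, dark.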

The nature of assay [9]: Tanguay_ZF_120hpf_OTIC_legacy: (Legacy) Oregon State University Tanguay Lab 120 Hour Post-fertilization zebrafish Assay for Otic Vesicle Malformation (AID 2283639). The procedure, abridged: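 Wild-type zebrafish larvae, whole-embryo exposure from early stage to 120 hpf at 28C. Binary brightfield scoring of otic vesicle morphology, fitted in the positive direction against the DMSO baseline.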

The nature of assay [10]: Tanguay_ZF_120hpf_PE_legacy: (Legacy) Oregon State University Tanguay Lab 120 Hour Post-fertilization zebrafish Assay for Pericardial Edema (AID 2283640).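 On AC50: potency for increased incidence of pericardial edema versus DMSO baseline.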 A digest of the protocol:
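Static waterborne exposure, 5D wild-type embryos, 28C, to 120 hpf; final DMSO 0.64% (vol/vol). Binary PE call at 120 hpf by brightfield; fitted upward vs DMSO baseline. 5uM trimethyltin chloride as positive control.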

The nature of assay [11]: Tanguay_ZF_120hpf_BRAI_legacy: (Legacy) Oregon State University Tanguay Lab 120 Hour Post-fertilization zebrafish Assay for Brain Malformation (AID 2283641). A digest of the protocol: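 Read-out: binary brain morphology call at 120 hpf (brightfield), fitted in gain-of-signal direction vs DMSO. Wild-type Tropical 5D embryos, static exposure, 28C, 0.64% DMSO final; 5uM trimethyltin chloride as positive control.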

Assay [12] is described as follows: Tanguay_ZF_120hpf_SOMI_legacy: (Legacy) Oregon State University Tanguay Lab 120 Hour Post-fertilization zebrafish Assay for Somite Malformation (AID 2283647). The procedure, abridged: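 Binary brightfield scoring of somite defects at 120 hpf in 5D wild-type larvae; one dechorionated embryo per well, static exposure from 6 hpf, 28C, sealed and dark. Final DMSO 0.64%; trimethyltin chloride 5uM positive control.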

The nature of assay [13]: Tanguay_ZF_120hpf_PFIN_legacy: (Legacy) Oregon State University Tanguay Lab 120 Hour Post-fertilization zebrafish Assay for Pectoral Fin Malformation (AID 2283648).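 Further: each larva judged yes or no for fin defect by brightfield with dead larvae skipped.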 The procedure, abridged: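 Pectoral fin malformation was recorded as a binary endpoint at 120 hpf in wild-type Tropical 5D larvae, which had been dechorionated and exposed statically from 6 hpf at 28C in 0.64% DMSO. Dead embryos were excluded.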

Assay [14] can be described thus: Tanguay_ZF_120hpf_CFIN_legacy: (Legacy) Oregon State University Tanguay Lab 120 Hour Post-fertilization zebrafish Assay for Caudal Fin Malformation (AID 2283649). The procedure, abridged:
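Dechorionated 5D wild-type zebrafish, static exposure 6–120 hpf, 28C, sealed and dark, 0.64% v/v DMSO final. Binary fin-malformation call at 120 hpf, brightfield; gain of signal vs DMSO baseline.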

Assay [15] can be described thus: Tanguay_ZF_120hpf_PIG_legacy: (Legacy) Oregon State University Tanguay Lab 120 Hour Post-fertilization zebrafish Assay for Pigmentation Malformation (AID 2283650). A digest of the protocol:
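Pigment malformation recorded as a binary call at 120 hpf in zebrafish (Tropical 5D) exposed singly from 6 hpf after pronase dechorionation. Static, sealed, 28C exposure, 0.64% DMSO; mortality excludes scoring; positive-direction fit against DMSO.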

Assay [16] in a line: Tanguay_ZF_120hpf_CIRC_legacy: (Legacy) Oregon State University Tanguay Lab 120 Hour Post-fertilization zebrafish Assay for Circulatory Malformation (AID 2283651). The procedure, abridged: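 Binary circulatory-malformation call at 120 hpf via brightfield imaging, relative to DMSO controls. Embryos (5D strain, chorion removed) received static, light-shielded exposure at 28C.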

Read-out in assay [17]: solute carrier (SLC22A6), SLC22A6 (gene 9356)
Put plainly: LTEA_HepaRG_SLC22A6: Life Technologies and Expression Analysis (LTEA) Assay for solute carrier (SLC22A6) using HepaRG (AID 2283653; active means hit-call score of the fitted dose curve at least 0.9, where 1 is the maximum; inactive means score below 0.9). Particulars: mRNA level, 48 h; actives raise or lower the signal. The procedure, abridged: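 HepaRG, human liver line; 48 h chemical exposure; 8-pt half-log series from 100 uM in 0.5% DMSO, duplicate wells. Readout: TaqMan qRT-PCR of SLC22A6 mRNA, housekeeping-normalised; bidirectional curve fit vs DMSO baseline.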

A short description of assay [18]: Tanguay_ZF_120hpf_SWIM_legacy: (Legacy) Oregon State University Tanguay Lab 120 Hour Post-fertilization zebrafish Assay for Swim Bladder Malformation (AID 2283654).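 Further: swim bladder malformation in each larva scored yes or no under brightfield.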 A digest of the protocol:
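Scoring is binary for swim bladder defects at 120 hpf, by brightfield inspection of zebrafish larvae. Embryos were exposed singly from 6 hpf after pronase dechorionation, at 28C with 0.64% DMSO; mortality excluded scoring.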

Assay [19] can be described thus: Tanguay_ZF_120hpf_TRUN_legacy: (Legacy) Oregon State University Tanguay Lab 120 Hour Post-fertilization zebrafish Assay for Truncated Body (AID 2283655). A digest of the protocol: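 Whole-embryo zebrafish screen: dechorionated 5D embryos, static exposure 6–120 hpf, 28C, sealed foil-covered plates, 0.64% DMSO. Binary truncation call; gain of signal versus DMSO baseline.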

Read-out in assay [20]: kallikrein-3 (KLK3), KLK3 (gene 354)
The assay can be described thus: LTEA_HepaRG_KLK3: Life Technologies and Expression Analysis (LTEA) Assay for kallikrein-3 (KLK3) using HepaRG (AID 2283652; active means hit-call score of the fitted dose curve at least 0.9, where 1 is the maximum; inactive means score below 0.9). Particulars: mRNA level, 48 h; actives raise or lower the signal. A digest of the protocol: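 KLK3 transcript levels were measured by TaqMan qRT-PCR with normalisation to three housekeeping genes. HepaRG cultures received chemicals for 48 h at up to 100 uM (half-log, 8 points, 0.5% DMSO vehicle), fitted in both directions against DMSO.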

Structures are written as SMILES. Where “and” joins values, the source holds several entries; their conditions need not be identical. Identical values can stand only once. Results filed as inconclusive are left out. Where a structure was tested more than once in an assay, its records may differ in their call. Calls of active or inactive are those of the source. How the source made its calls, unless noted: active means hit-call score of the fitted dose curve at least 0.9, where 1 is the maximum; inconclusive means response in the unintended direction; inactive means score below 0.9.

Cellular tumor antigen p53 (Homo sapiens), sequence (P04637 whole entry, looked up): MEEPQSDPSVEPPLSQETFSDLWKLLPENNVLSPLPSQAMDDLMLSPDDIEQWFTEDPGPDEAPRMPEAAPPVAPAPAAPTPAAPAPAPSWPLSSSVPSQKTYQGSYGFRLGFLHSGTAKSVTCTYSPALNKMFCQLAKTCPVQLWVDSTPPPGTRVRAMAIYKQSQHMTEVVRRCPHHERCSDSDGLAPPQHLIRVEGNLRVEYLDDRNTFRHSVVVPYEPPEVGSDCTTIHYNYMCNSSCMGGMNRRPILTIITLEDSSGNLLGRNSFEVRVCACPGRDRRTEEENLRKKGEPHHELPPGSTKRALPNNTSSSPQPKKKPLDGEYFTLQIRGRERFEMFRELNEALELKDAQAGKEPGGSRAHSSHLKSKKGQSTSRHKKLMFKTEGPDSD

On to `CO/C=C(/C(=O)OC)c1ccccc1Oc1cc(Oc2ccccc2C#N)ncn1`, for which the outcome in [1], in assay [2], in assay [3], in assay [4], in assay [5] and in assay [6] was inactive. The call in assay [7], in [8], in assay [9], in assay [10], in assay [11] and in assay [12] was inactive. Besides, the compound was classed as inactive in [13], in assay [14], in assay [15], in assay [16], in assay [17] and in assay [18]. The outcome in assay [19] was inactive. Moreover, the AC50 in [3] is 7.48 µM (active) and 1.44 µM (active); in assay [4] it was 5.69 µM (active); in [10], 5.47 µM (active).

Consider `C=CC1(C)OC(=O)N(c2cc(Cl)cc(Cl)c2)C1=O` (stereo not given), for which the call in assay [1], in assay [2], in assay [3], in assay [4], in assay [5] and in [6] was inactive. For the same compound, the outcome in assay [7], in assay [8], in assay [9], in [10], in assay [12] and in assay [14] was inactive. Moreover, the result in assay [15], in [16], in assay [20], in assay [17], in assay [18] and in assay [19] was inactive.

As for `CC(C)(C)c1ccc(CSc2cnn(C(C)(C)C)c(=O)c2Cl)cc1`, the result in assay [1], in assay [2], in assay [4], in [5], in [6] and in assay [7] was inactive. Besides, the compound was called inactive in [8], in assay [9], in assay [10], in [13], in assay [14] and in assay [16]. For the same compound, the result in [18] and in [19] was inactive. For the same compound, the AC50 in [3] is 25.1 µM (active).

For the compound `CCCCC(CC)COC(=O)c1ccccc1C(=O)OCC(CC)CCCC` (stereo not given), the result in [1], in assay [2], in assay [3], in assay [4], in [5] and in assay [6] was inactive. In addition, the call in assay [7], in assay [8], in assay [9], in assay [12], in [13] and in assay [14] was inactive. Besides, the compound was called inactive in assay [15], in assay [16], in [18] and in assay [19].

Turning to `COC(=O)C=C(C)OP(=O)(OC)OC`, the compound was called inactive in assay [1], in assay [2], in assay [3], in assay [4], in assay [5] and in assay [6]. Moreover, the call in assay [7], in assay [8], in assay [10], in assay [11], in assay [12] and in assay [13] was inactive. The compound was classed as inactive in [14], in assay [15], in [16], in assay [18] and in assay [19].

In the case of `CNC(=O)ON=CC(C)(C)SC`, the call in [1], in assay [2], in [3], in [6], in assay [7] and in [8] was inactive. In addition, the outcome in assay [9], in [12], in [13], in assay [14], in assay [15] and in assay [16] was inactive. In addition, the result in assay [18] was inactive. Further, the AC50 is 3.47 µM (active) in assay [4], 2.31 µM (active) in [5], 2.81 µM (active) in [10] and 1.07 µM (active) in assay [19].
